Screening results from PubChem BioAssay.
Most compounds without a hit are left out; they make up all but 28% or so of the library.
PLK1 PBD inh – Plk1 polo box domain binding inhibitors, primary screen, biochemical, fluorescence polarization; Serine/threonine-protein kinase PLK1 (Homo sapiens), P53350; inhibition, %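 (tested at about 20 µM)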; AID 693, 2007; Plk1 PBD phosphopeptide binding; actives 0.13% (n = 97,000); in the data active = inhibition above about 34%, passing the limit was not always enough
CYP2C19 activ – human CYP2C19 activators, primary screen, biochemical, luminescence; Cytochrome P450 2C19 (Homo sapiens), P33261; recombinant CYP2C19, luciferin-H EGE luminescence; stronger effect = higher value; 0 = fully inhibited enzyme, 1 = untreated enzyme; activation factor at 5 µM; 96,000 tested, under 10 active; AID 1025, 2008;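 active = activation factor of at least 2 at 5 µM in the primary screen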;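 note: 0 = wells with 2.5 mM tranylcypromine and 1 = vehicle-only wells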
Target sequence (P33261 whole entry, looked up): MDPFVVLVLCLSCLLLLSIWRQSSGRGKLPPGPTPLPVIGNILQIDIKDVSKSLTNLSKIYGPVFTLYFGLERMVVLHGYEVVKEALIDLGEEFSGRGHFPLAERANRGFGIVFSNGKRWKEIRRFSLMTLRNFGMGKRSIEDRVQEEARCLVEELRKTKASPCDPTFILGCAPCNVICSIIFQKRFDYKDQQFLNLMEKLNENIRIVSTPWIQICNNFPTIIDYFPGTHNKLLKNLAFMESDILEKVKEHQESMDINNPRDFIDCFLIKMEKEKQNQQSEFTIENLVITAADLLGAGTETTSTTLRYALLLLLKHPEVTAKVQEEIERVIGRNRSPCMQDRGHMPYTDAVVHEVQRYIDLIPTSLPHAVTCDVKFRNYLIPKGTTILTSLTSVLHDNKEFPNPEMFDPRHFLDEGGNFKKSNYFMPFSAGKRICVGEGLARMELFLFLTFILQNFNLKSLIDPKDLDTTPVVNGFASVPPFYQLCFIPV
CYP2C19 inh – blockers of cytochrome P450 2C19 activity – biochemical, luminescence, ADME assay, primary screen. actives 21% (n = 96,000). inhibition, % at 5 µM. CYP2C19 Supersomes, luciferin-H EGE luminescence, 30 min. P33261;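 active = CYP2C19 inhibition above a set limit at 5 µM in the primary screen, cut at about 50% in these data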;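 note: plate controls were negative control wells for no effect and 2.5 mM tranylcypromine positive control for full effect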
CYP2C9 inhib – blockers of cytochrome P450 2C9 activity – biochemical, luminescence, ADME assay, primary screen | inhibition, % at 5 µM | actives 20% (n = 96,000) | CYP2C9 Supersomes, luciferin-H conversion | P11712;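 active = blocking of liver enzyme CYP2C9 beyond about 50% at 5 µM, limit read from the data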
PLK1 inh – human PLK1 kinase inhibitors, primary screen, biochemical, TR-FRET; Serine/threonine-protein kinase PLK1 (Homo sapiens), P53350; recombinant PLK1 kinase, TR-FRET peptide phosphorylation; inhibition, % at 10 µM; AID 619, 2007; actives 0.53% (n = 97,000);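 active = inhibition of 50% or more in the single-concentration screen; inactive = inhibition below 50%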;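 note: 0% = DMSO max control and 100% = H-89 dihydrochloride min control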
CYP2C9 act – human CYP2C9 activators, primary screen, biochemical, luminescence | Cytochrome P450 2C9 (Homo sapiens), P11712 | activation factor at 5 µM | recombinant CYP2C9, luciferin-H conversion; stronger effect = higher value; factor 1 = untreated enzyme, 0 = blocked | actives 1.4% (n = 96,000);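 active = activation factor of 2 or more for CYP2C9 at a 5 µM dose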;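 note: 0 = sulfaphenazole-blocked wells and 1 = vehicle-only wells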
Numbers without * were called inactive; . = not tested or not shown.

SMILES	PLK1 PBD inh	CYP2C19 activ	CYP2C19 inh	CYP2C9 inhib	PLK1 inh	CYP2C9 act
Cc1ccn2cc(CCNS(=O)(=O)c3ccc4c(c3)OCCO4)nc2c1	13	0.2	79*	-42	-8	1.4
C=CCn1c(CCCNC(=O)C(C)(C)C)nc2ccccc21	.	0.9	9	3	.	1
CCOC(=O)C1=C(O)c2ccccc2C(=O)/C1=C\c1ccc(CC)cc1	-19	0.1	89*	97*	-17	0
COc1ccc(NC(=O)COc2nc(N(C)C)nc(N(C)C)n2)cc1	-1	1	2	0	-15	1
Cc1cccc2[nH]c(-c3ccc(NC(=O)c4ccco4)cc3)nc12	21	0.7	33	6	0	0.9
COc1cc(OC)c(C2CC(=O)N3CN(C)CSC3=C2C#N)cc1OC (configuration not stated)	-30	1	-2	38	-7	0.6
Cc1onc(-c2ccccc2Cl)c1C(=O)N1CC(C)OC(C)C1 (configuration not stated)	2	0.9	14	-6	-7	1.1
CCc1cc2c(CN3CCN(CCO)CC3)cc(=O)oc2cc1O	21	0.9	6	-35	-17	1.3
Cc1csc(NC(=O)CCC(=O)N(CC(=O)NC2CCCC2)Cc2ccco2)n1	-10	1	-4	0	-5	1
CC1=C(C(=O)OC(C)C)C(C2CC=CCC2)NC(=O)N1 (configuration not stated)	-11	0.4	65*	8	0	0.9
CCn1c(SCC(=O)Nc2cc(OC)ccc2OC)nnc1C1CCCCC1	-2	0.3	69*	-11	0	1.1
Cc1ccc(NC(=O)CSc2nnnn2-c2ccc3c(c2)OCO3)cc1C	20	.	.	.	-13	.
COc1ccc(CN(C(=O)c2cnccn2)C(C(=O)Nc2ccc(F)cc2)c2ccccc2)cc1 (configuration not stated)	-14	.	.	.	-11	.
CN1C(=S)SC(N(O)C(=O)Nc2ccccc2)C1(C)C (configuration not stated)	2	0.6	45	40	-13	0.6
CCn1cc(C(=O)NCc2ccco2)c(=O)c2cc(S(=O)(=O)N3CC(C)CC(C)C3)ccc21 (configuration not stated)	-1	0.9	9	58*	-7	0.4
Oc1ccccc1CNn1cnnc1	15	1.1	-12	-12	-6	1.1
c1ccc(CC2CCN(c3nc(N4CCOCC4)nc(N4CCOCC4)n3)CC2)cc1	-21	.	.	.	-10	.
Cc1ccccc1OCc1nnc(SCC(=O)Nc2ccc3c(c2)oc2ccccc23)n1C	-3	0.9	6	-27	-2	1.3
CCOC(=O)N1CCN(C(=O)CN(c2ccc(Cl)c(C(F)(F)F)c2)S(C)(=O)=O)CC1	-18	0.4	56*	12	-4	0.9
O=C(CSc1nc2ccccc2c(=O)n1-c1ccccc1)NCc1ccco1	-4	0.6	43	23	-7	0.8
CCN(CC)S(=O)(=O)c1cccc(C(=O)NC2CCCCC2)c1	1	0.6	38	58*	-7	0.4
O=C1CSC(c2cn(-c3ccccc3)nc2-c2ccccc2)N1Cc1ccco1 (configuration not stated)	-7	0.1	86*	96*	-5	0
C/C=C/C=[N+](\[O-])C(C)/C(=N/O)c1ccc(F)cc1 (configuration not stated)	-25	1	-1	-1	0	1
O=C(CSc1nc2ccccc2[nH]1)Nc1ccc(F)c(F)c1	27	0.4	56*	66*	-5	0.3
CCS(=O)(=O)n1nc(-c2ccccc2)nc1N	16	.	.	.	-2	.
Cc1cc(O)c(C(C)C)cc1NS(=O)(=O)c1ccccc1	-10	0.1	86*	42	-1	0.6
CCOC(=O)c1sc(NC(=O)CSc2nc3c(cc2C#N)CCC3)c(C#N)c1C	-7	.	.	.	-11	.
CCOC(=O)C1CCN(c2nc3ccccc3nc2C(C#N)C(=O)OC(C)C)CC1 (configuration not stated)	-10	0.1	92*	17	-11	0.8
Cc1ccc(OC(=O)Cn2c(C(F)(F)F)nc3ccccc32)cc1	22	0.9	12	16	-10	0.8
